Assay [1] can be described thus: OV-KATE Cancer Cell Toxicity qHTS against the NCATS CANVASS Library (AID 1347345). For activity change, negative = cytotoxicity: % is set by controls: 0 for no effect and ±100 for the full control effect. Note: potency is the fitted concentration of half-maximal effect. Put shortly:
(§1)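 Following a 4 h pre-incubation of 1000 seeded cells, compounds were pinned in an 11-pnt dilution series and left for 72 h; viability then came from CellTiter-Glo.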

A short description of assay [2]: OV-SAHO Cancer Cell Toxicity qHTS against the NCATS CANVASS Library (AID 1347348). For activity change, negative = cytotoxicity: series mostly up to about 38 µM; % is set by controls: 0 for no effect and ±100 for the full control effect. Note: nearly all actives have a fitted effect of over 55% in size. Note: potency is the fitted concentration of half-maximal effect. Summed up:
as §1

Assay [3] in a line: SW1088 Cancer Cell Toxicity qHTS against the NCATS CANVASS Library (AID 1347350). For activity change, negative = cytotoxicity: series mostly up to about 38 µM; % is set by controls: 0 for no effect and ±100 for the full control effect. Note: nearly all actives have a fitted effect of over 75% in size. Note: potency is the fitted concentration of half-maximal effect. Summed up: as §1
The nature of assay [4]: A2780 Cisplatin Sensitive Ovarian Cancer Cell Toxicity qHTS against the NCATS CANVASS Library (AID 1347353). Note: nearly all actives have a fitted effect of over 60% in size. Note: potency is the fitted concentration of half-maximal effect. Put shortly:
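Seventy-two-hour exposure of cisplatin-sensitive A2780 ovarian cells to an 11-concentration qHTS series; cytotoxicity is inferred from loss of ATPLite luminescence. Bortezomib titration served as positive control.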

Assay [5] is described as follows: HEK-293 Cancer Cell Toxicity qHTS against the NCATS CANVASS Library (AID 1347355). Note: nearly all actives have a fitted effect of over 65% in size. Note: potency is the fitted concentration of half-maximal effect. Put shortly:
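qHTS cytotoxicity: compounds tested in 11 concentrations on 1000 seeded cells per well over 72 h; bortezomib served as control; signal from CellTiter-Glo luminescence.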

The nature of assay [6]: HEK293 24hr Apoptosis Induction qHTS against the NCATS CANVASS Library (AID 1347359). Note: 0% is about no effect. Put shortly:
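HEK293 cells (500/well, DMEM + 10% FBS) were exposed to compounds in an 11-point series for 24 hours at 37 degrees C, then caspase-3/7 activity was read by Caspase-Glo DEVD luciferase luminescence after 15 min.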

Assay [7] in a line: KB-8-5-11 Cancer Cell Toxicity qHTS against the NCATS CANVASS Library (AID 1347364). Note: nearly all actives have a fitted effect of over 75% in size. Note: potency is the fitted concentration of half-maximal effect. Summed up: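 Natural products were titrated in 11 points onto KB-8-5-11 cells, 500 per well, and cytotoxicity was scored from CellTiter-Glo luminescence after 72 hr culture.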
Assay [8] in a line: SDT Cancer Cell Toxicity qHTS against the NCATS CANVASS Library (AID 1347365). Note: nearly all actives have a fitted effect of over 60% in size. Note: potency is the fitted concentration of half-maximal effect. Put shortly:
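Dispense 500 SDT cells per well; pin-transfer compounds; incubate 72 hr at 37C, 5% CO2, 95% RH; add CellTiterGlo and read luminescence.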

Assay [9] is described as follows: qHTS for ATAD5 Agonist screened against the NCATS CANVASS Library (AID 1347367).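 Note: luciferase reporter driven by ATAD5 which rises upon DNA damage; 0% is about no effect.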 Put shortly:
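Step one plated reporter cells and let them acclimate 5hr. Step two pinned compounds with MMS as positive and 0.46% DMSO as negative control. After 16hr incubation, fluorescence viability then luminescence were read.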

The nature of assay [10]: G06 Cancer Cell Toxicity qHTS against the NCATS CANVASS Library (AID 1347368). Note: nearly all actives have a fitted effect of over 60% in size. Note: potency is the fitted concentration of half-maximal effect. Summed up:
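Cytotoxicity toward canine glioma G06 cells is scored from cellular ATP via luminescence after 72 hr compound exposure at 500 cells/well.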

The nature of assay [11]: qHTS for Hypoxia signaling pathway (HIF-1) antagonists against the NCATS CANVASS Library (AID 1347374). Note: nearly all actives have a fitted effect of over 60% in size. Note: potency is the fitted concentration of half-maximal effect. Summed up: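 HRE-bla ME-180 cells (2,000/well, 0.5% dialyzed FBS) were pre-incubated 5 h, then given an 11-point compound series plus CoCl2 (60 uM solution as added) for 17 h at 37C. CCF4 β-lactamase read (ex 405, em 460/530 nm) after 2 h at RT.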
The nature of assay [12]: DH5-alpha competent E. coli microbial cell viability qHTS against the NCATS CANVASS Library (AID 1347377). For viability signal change, negative = cytotoxic: 0% is about no effect. The conditions noted are these: outcome: dose series up to 46.1 µM unless noted. Put shortly:
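Cell viability of competent DH5-alpha E. coli is scored from ATP content by luminescence. Cells sit overnight at 37C with compound across an 11-point concentration series.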

Assay [13] can be described thus: qHTS for Activators of p53 Stress Response Pathway screened against the NCATS CANVASS Library (AID 1347388). Note: 0% is about no effect. Summed up: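 p53RE-bla HCT-116 cells (4000/well) were plated 5 h at 37C, exposed to compounds for 16 h at 37C over an 11-point concentration series, then loaded with CCF4 for 2 h at room temperature; 460/530 nm emission ratio read.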
A short description of assay [14]: qHTS for activators of dead-cell proteases activity screened against the NCATS CANVASS Library (AID 1347392).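 Note: luminescence from protease leaking out of membrane-damaged cells cleaving impermeant substrate; 0% is about no effect; rising signal means more cytotoxicity.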 Put shortly:
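HepG2 cells (2000/well) attached 18 h at 37C, then exposed 5 h to compounds (11-point qHTS). Dead-cell protease activity read as luminescence from cell-impermeant AAF-aminoluciferin substrate after 15 min at room temperature.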

The nature of assay [15]: qHTS for inhibitors of ER calcium dysfunction: SERCaMP assay screened against the NCATS CANVASS Library (AID 1347393).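 For activity change, negative = inhibition: series mostly up to about 77 µM; % is set by controls: 0 for no effect and ±100 for the full control effect; lower secreted reporter signal means inhibitor of ER calcium depletion.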 Note: nearly all actives have a fitted effect of over 40% in size. Note: potency is the fitted concentration of half-maximal effect. Summed up: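 qHTS in SH-SY5Y reporter cells: 16 h compound pretreatment, 4 h thapsigargin, then secreted Gaussia luciferase measured by luminescence.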
A short description of assay [16]: qHTS for inhibitors of Wild type Zika virus screened against the NCATS CANVASS Library (AID 1347396).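 Note: ATP luminescence of surviving cells so rescue from viral cell killing; series mostly up to about 46 µM; % is set by controls: 0 for no effect and ±100 for the full control effect.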 Summed up: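 Vero 766 cells, 1000/well, o/n attach; cpds pin-transferred (11-pt qHTS); WT Zika added; 72 h, 37C, 5% CO2; CellTiter Glo lumi. Uninfected + vehicle = 100% inhibition.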
Assay [17] is described as follows: HPAF-II 12hr Apoptosis Induction qHTS against the NCATS CANVASS Library (AID 1347358). Note: 0% is about no effect. Summed up: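 Apoptosis in HPAF-II pancreatic cancer cells is scored as caspase 3/7 luminescence following a 12-hour exposure to an 11-point compound series.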
Assay [18] in a line: Inflammasome Signaling qHTS Counterscreen: IL-1-beta AlphaLISA counterscreen against the NCATS CANVASS Library (AID 1347381).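 Note: cell-free check with purified IL-1β in medium and no THP-1 cells; series mostly up to about 57 µM; 0% is about no effect.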 Summed up:
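To flag interference with the AlphaLISA read-out, a known amount of purified IL-1-beta (4 pg) replaced cell supernatant. Detection used anti-IL-1-beta acceptor beads, biotinylated antibody and streptavidin donor beads at room temperature.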

Assay [19] in a line: qHTS for activators of Nrf2/ARE signaling pathway screened against the NCATS CANVASS Library (AID 1347391). For activation: 0% is about no effect. Note: nearly all actives have a fitted effect of over 60% in size. Note: potency is the fitted concentration of half-maximal effect. Summed up: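 Cells carrying an ARE-driven beta-lactamase reporter (HepG2 background) are dosed for 16 h, then stained with CCF4. Cell viability in the same wells is measured by CellTiter-Glo luminescence.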
Assay [20] deals with Luciferin 4-monooxygenase (Photinus pyralis) (UniProt P08659). In words: Firefly luciferase counterscreen qHTS: Assay Interference Panel against the NCATS CANVASS Library (AID 1347363). Note: series mostly up to about 57 µM; 0% is about no effect. Summed up:
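Purified P. pyralis luciferase was added to compounds (11-point series) preincubated 15 min at room temperature with substrate containing 0.013 mM D-luciferin and 0.013 mM ATP; luminescence was read after 5 min.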

Values without a mark were called inactive. Records with an inconclusive call do not appear. Calls of active or inactive are those of the source. Calls come from the whole dose curve; as a rule, active = well fitted curve in the direction sought with a large enough effect; inconclusive = small, poorly fitted or top-dose-only effect, or another doubt; inactive = no such curve, though single readings can be large; an effect the other way counts as inactive or inconclusive.

Sequence of Luciferin 4-monooxygenase (Photinus pyralis) (P08659 whole entry, looked up): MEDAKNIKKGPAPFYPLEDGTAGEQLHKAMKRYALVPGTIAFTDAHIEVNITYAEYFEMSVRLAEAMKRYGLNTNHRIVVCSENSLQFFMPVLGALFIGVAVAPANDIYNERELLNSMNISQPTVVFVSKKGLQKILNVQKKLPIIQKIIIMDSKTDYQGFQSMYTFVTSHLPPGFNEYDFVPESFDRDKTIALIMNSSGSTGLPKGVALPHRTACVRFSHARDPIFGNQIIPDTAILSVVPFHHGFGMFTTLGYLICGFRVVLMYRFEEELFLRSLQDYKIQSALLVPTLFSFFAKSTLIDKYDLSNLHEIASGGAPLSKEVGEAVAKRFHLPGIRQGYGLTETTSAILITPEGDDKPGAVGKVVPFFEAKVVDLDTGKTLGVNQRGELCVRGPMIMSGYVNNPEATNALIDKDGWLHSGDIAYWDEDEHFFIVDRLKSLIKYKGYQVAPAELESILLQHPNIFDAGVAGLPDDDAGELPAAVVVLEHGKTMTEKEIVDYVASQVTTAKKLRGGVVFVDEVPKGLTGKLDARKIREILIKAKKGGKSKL

For `C[C@]12CCC[C@](C)(C(=O)O)[C@@H]1CC[C@@]1(C)c3cocc3CC[C@H]21`, the Potency entry in [1], in [2], in [3], in assay [4], in [5] and in assay [6] was “inactive” in each case. Further, the Potency result in [7], in [8], in [9], in assay [10], in [11] and in assay [13] was “inactive” each time. The Potency entry in assay [14] and in [15] was “inactive” throughout. Besides, the outcome in assay [12] and in assay [16] was inactive.
For the compound `C/C(=C\CC[C@@H](C)[C@H]1CC[C@]2(C)C3=CCC4C(C)(C)[C@@H](O)C[C@@H](O)[C@]4(C)C3[C@H](O)C[C@@]12C)CO` (stereo partly drawn), the Potency result in [1], in [8], in assay [9], in [10], in [13] and in assay [14] was “inactive” each time. In addition, in [11], the Potency is 14.9 µM (active).
As for `CO[C@H]1[C@@H](OC(=O)/C(C)=C\[C@@H]2O[C@@H]2[C@H]2O[C@H]2C)[C@H](O)[C@H](OCC23C[C@@H]4[C@H](C)CC[C@H]4C4(C=O)CC2C=C(C(C)C)C34C(=O)O)O[C@@H]1C` (stereo partly drawn), the Potency result in assay [1], in [2], in assay [3], in assay [5], in assay [17] and in assay [6] was “inactive” each time. Besides, the Potency result in assay [7], in assay [10], in [11], in assay [13] and in assay [14] was “inactive” in each case. For the same compound, the compound was classed as inactive in assay [12], in [18] and in [16]. Moreover, in assay [19], the Potency is 16.6 µM (active).
As to `CN1CC[C@]2(c3cccc4c3N[C@H]3N(C)CC[C@@]43[C@]34CCN(C)[C@H]3Nc3ccccc34)c3ccccc3N[C@H]12`, the Potency is 18.8 µM (active) in [1]; 16.7 µM (active) in assay [2]; 7.43 µM (active) in assay [5]; 18.7 µM (active) in assay [7]; 4.18 µM (active) in assay [8]; 7.43 µM (active) in [10]. The Potency result in assay [6], in [20], in assay [9], in assay [13] and in assay [14] was “inactive” in each case. Also, in [12], the call was inactive.
For `C=C(C)CC[C@H](Cc1c(O)cc(O)c2c1O[C@H](c1ccc(O)cc1)CC2=O)C(=C)C`, the Potency result in assay [1], in [5], in assay [17], in assay [6], in [20] and in assay [9] was “inactive” each time. In addition, the Potency result in assay [10], in [13] and in assay [14] was “inactive” in each case. The values for the Potency in assay [3] and in assay [4] were 23.7 µM (active) and 23.5 µM (active), respectively. The outcome in [18] was inactive.
`O=c1cc(-c2ccc(O)c(O)c2)oc2cc(O[C@@H]3O[C@H](CO)[C@@H](O)[C@H](O)[C@H]3O)cc(O)c12`: the Potency result in [1], in [17], in assay [20], in assay [9], in [11] and in [13] was “inactive” throughout. Moreover, the Potency entry in [19] and in assay [14] was “inactive” throughout. For the same compound, the Potency in [2] is 16.7 µM (active); in assay [15] it was 38.4 µM (active). Also, the call in [12] and in assay [16] was inactive.
For the compound `COc1ccc([C@@H]2CC(=O)c3c(cc(O)c(C/C=C(\C)CCC=C(C)C)c3O)O2)cc1`, the values for the activity change, negative = cytotoxicity in [2], in [5] and in assay [8] were -12.7% [at 7.64 µM], -14.6% [at 9.19 µM] and 0.771% [at 9.19 µM], respectively. Also, the activity change, negative = inhibition in assay [20] is -12.4% [at 11.5 µM]; in [11], 8.62% [at 7.64 µM]. Further, the outcome in assay [10] was “inactive [at 9.19 µM]”. Further, the viability signal change, negative = cytotoxic in assay [12] is 8.04% [at 9.19 µM]. The activation in assay [13] is 21.1% [at 9.19 µM]. In [14], the activation (cytotoxicity) was -1.61% [at 9.19 µM].
